Screen size: about 350,000 compounds; about 2,700 (0.77%) were called active.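 How the source made its calls: active means inhibition reaching at least a set limit at 20 µM in the primary screen (cut at about 59% in these data); inactive means the rest.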 The entries come from a sample that favours actives as a whole.

The subject of this assay is glucose-6-phosphate dehydrogenase-6-phosphogluconolactonase (Plasmodium falciparum 3D7). The assay is described as follows: PfG6PD enzyme inhibitors, primary screen, biochemical, fluorescence intensity, uHTS (AID 504690).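 Further: 0% = DMSO wells with substrate and 100% = DMSO wells lacking glucose-6-phosphate.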 To be noted: PfGluPho enzyme, NADPH resazurin-diaphorase fluorescence; at 20 µM; hits give high values. In general terms: The colour change of resazurin is a common sign of viable cells or microbes.
A word on the inhibition: it is the change of the read-out against control, counted positive when it falls. Consider `Cc1nc(N2CCOCC2)sc1C(=O)NN`, for which the inhibition is 61.7% (active).

For `O=C(CN1CCN(c2ccc(O)cc2)CC1)Nc1cc(S(=O)(=O)N2CCOCC2)ccc1Cl`, the inhibition is 73.8% (active).

In the case of `O=C(Nc1ccc(F)cc1)c1cc2c(s1)CCCC2`, the inhibition was 75.7% (active).

`O=C(Nc1nnc(-c2ccccc2)o1)c1cccc(S(=O)(=O)N2CCOCC2)c1`: the inhibition is 0.98% (inactive).

Consider `COc1ccc(Cc2n[nH]c(=S)n2NC(=O)Nc2ccc(C)cc2)cc1`, for which the inhibition is 15.8% (inactive).

`COCC(=O)Nc1c(I)c(C(=O)NCC(O)CO)c(I)c(C(=O)N(C)CC(O)CO)c1I` (stereo not drawn): the inhibition is -11% (inactive).

For `FC(F)(F)C1CCCN(c2nsc3ccccc23)C1` (stereo not drawn), the inhibition was 110% (active).

On to `COc1ccc(OC)c(NC(=O)c2cccc(S(=O)(=O)N3CCN(C(C)=O)CC3)c2)c1`, for which the inhibition was -11.9% (inactive).

As to `CC1CCCCC1NC(=O)CCS(=O)(=O)c1ccc2c(c1)NC(=O)CO2` (stereo not drawn), the inhibition is 4.88% (inactive).

Take `Cc1ccc(OCC(=O)Nc2ccccc2Sc2ccc(Cl)cc2)c([N+](=O)[O-])n1`: the inhibition was 99.2% (active).

In the case of `C=CCc1ccccc1OCC(=O)N/N=C/c1ccccc1OCC`, the inhibition was 105% (active).

On to `Cc1cc(N=Nc2ccc3ccccc3c2)ccc1O`, for which the inhibition is 0.29% (inactive).

With `Oc1ccc(N=Cc2c(O)ccc3ccccc23)cc1`, the inhibition was 62.9% (active).

`CCC[C@H]1CCCC/C=C\CCCC(=O)OCCN1C(=O)OC(C)(C)C`: the inhibition is -3.27% (inactive).

With `CCOc1cccc(/C=N/N2C(=O)CSC2=S)c1O`, the inhibition is 60.8% (active).

As for `CC(C)Oc1ccc(C(=O)NC(C)(C)CO)cc1`, the inhibition was -5.29% (inactive).

Turning to `Cc1ccc(NC(=O)OCCNC(=O)c2ccncc2)cc1`, the inhibition was -14.7% (inactive).

`CN(C(=O)c1cccc(NC(=O)Cc2cccc(NC(=O)C3CCCN(C(=O)C4CC4)C3)c2)c1)C1CCC1` (stereo not drawn): the inhibition was 13.5% (inactive).

Consider `CCOC(=O)[C@@H]1[C@H]2COc3ccc(Br)cc3[C@H]2N2C(=O)N(c3ccc(Cl)cc3)C(=O)[C@@]12C`, for which the inhibition was 9.82% (inactive).

With `O=C(OCC(=O)N1CCCCC1)c1ccc(OC(F)(F)F)cc1`, the inhibition is -6.53% (inactive).

For the compound `Cc1ccc(S(=O)(=O)c2cc3c(=O)n4cccc(C)c4nc3n(CCc3ccccc3)c2=N)cc1C`, the inhibition was -4.62% (inactive).

Turning to `CC(OC(=O)CCc1nc(=O)c2ccccc2n1C)C(=O)NCc1ccc2c(c1)OCO2` (stereo not drawn), the inhibition is 5.1% (inactive).

As to `Cc1cccc(C)c1NC(=O)c1ccc(CN2CCc3ccccc3C2)cc1`, the inhibition is 4.01% (inactive).

For `Cc1ccc(-n2nc(-c3ccco3)cc2C(=O)NCc2cccnc2)cc1`, the inhibition is 38.2% (inactive).

In the case of `C/C=C/c1ccc(OCC(=O)OCC(=O)Nc2c(C)nn(-c3ccccc3)c2C)c(OC)c1`, the inhibition is -4.73% (inactive).

`COc1ccc(NC(=O)CCC(=O)Nc2nnc(C3CCCCC3)s2)cc1`: the inhibition is -7.47% (inactive).

Turning to `Cc1ccc(-n2ncc(C(=O)NC3CC3)c2C2CCN(C(=O)OC(C)(C)C)CC2)c(C)c1`, the inhibition is -21.1% (inactive).

Regarding `O=C(O)C1CCCN1c1nc(Cl)ccc1[N+](=O)[O-]` (stereo not drawn), the inhibition is 26.3% (inactive).

Consider `COc1cccc(NC(=O)Nc2ccc(F)cc2)c1`, for which the inhibition is 30.6% (inactive).

Turning to `CN(C)c1nccc(NCc2ccccc2)c1C#N`, the inhibition is -1.06% (inactive).

In the case of `COC(=O)c1c(C)[nH]c(C)c1-c1ccc([N+](=O)[O-])cc1`, the inhibition was -17.8% (inactive).

With `C=C(C)C(=O)Nc1cccc(C2=NOC3(C2)C[C@H](C(N)=O)N(C(=O)C(c2ccccc2)c2ccccc2)C3)c1` (stereo partly drawn), the inhibition was -3.38% (inactive).

`O=C(COC(=O)Cn1cnc2ccccc2c1=O)NCc1ccccc1Cl`: the inhibition is 11% (inactive).

On to `COC(=O)CCc1sc(Nc2ccc(Br)cc2)nc1-c1ccc(OC)cc1`, for which the inhibition is 64.3% (active).

As for `COc1c(O)cccc1-c1nnn(CCC(=O)OCC(=O)c2ccccc2)n1`, the inhibition was 6.47% (inactive).

For `CCOC(=O)N1CCN(C(=O)c2ccc3c(=O)n(CCc4ccc(OC)c(OC)c4)c(=O)[nH]c3c2)CC1`, the inhibition was 0.32% (inactive).

In the case of `O=C(Nc1ccc(-c2cscn2)cc1)C1CCCN(Cc2ccc(CO)o2)C1` (stereo not drawn), the inhibition was -2.34% (inactive).

Turning to `Cc1csc(=O)n1CC(=O)Nc1ccc(S(C)(=O)=O)cc1`, the inhibition is 1.5% (inactive).

Consider `Fc1cccc(CSc2nnc3ccc(-c4ccncc4)nn23)c1`, for which the inhibition is 1.54% (inactive).

Turning to `CCOc1ccccc1Nc1ccc2nonc2c1[N+](=O)[O-]`, the inhibition is 77.2% (active).

Regarding `COC(=O)c1ccc(N2CCOCC2)c(NC(=O)c2ccc3c(c2)OCCO3)c1`, the inhibition is 9.1% (inactive).

As to `COc1cc2c(C(=O)N(C)c3cc(Cl)ccc3OC)cn(C)c(=O)c2cc1OC`, the inhibition was -11.9% (inactive).

As for `O=C(NCCN=C1NS(=O)(=O)c2ccccc21)c1ccc(S(=O)(=O)N2CCOCC2)cc1`, the inhibition is 4.66% (inactive).

As for `COc1cccc(-n2c(=S)sc3c(=O)n(-c4ccccc4OC)c(SCC4OCCO4)nc32)c1`, the inhibition is 22.9% (inactive).

`CCOC(=O)C(NC(C)=O)C(=O)Nc1ccc(OC)cc1` (stereo not drawn): the inhibition is -2.17% (inactive).

Take `O=C(CN1CCN(c2cccc(Cl)c2)CC1)Nc1ccc(S(=O)(=O)N2CCOCC2)cc1`: the inhibition is 7.9% (inactive).

For `O=C(COc1ccccc1)Nc1ccc(F)cc1`, the inhibition is -2.38% (inactive).

Take `CC(=O)N(C)c1ccc(NC(=O)Nc2cccc3ccccc23)cc1`: the inhibition was -6.82% (inactive).

Take `O=C(Nc1cccc(Cl)c1)Nc1ccccc1NS(=O)(=O)c1cccs1`: the inhibition was -1.49% (inactive).

For the compound `N/C(=N\OS(=O)(=O)c1cccc([N+](=O)[O-])c1)c1ccncc1`, the inhibition is -9.59% (inactive).

Regarding `O=S(=O)(NC1CC1)c1ccc(F)c(F)c1`, the inhibition was 1.75% (inactive).

With `Cc1ccc(C(=O)OCC(=O)Nc2ccc(Cl)cn2)cc1S(=O)(=O)N1CCOCC1`, the inhibition is -1.58% (inactive).

For the compound `Cc1ccc(-c2cn3cc(C)ccc3n2)cc1`, the inhibition is 104% (active).

Take `COCC(C)NC(=O)CSc1nc2nn(-c3ccccc3)c(=O)c-2c2n1CCCCC2` (stereo not drawn): the inhibition is -8.52% (inactive).

As for `O=C(NN=Cc1ccc2c(c1)CCC2)c1ccccc1O`, the inhibition is -13.6% (inactive).

Regarding `O=C(c1[nH]ncc1-c1ccc(Cl)cc1)C1CO1` (stereo not drawn), the inhibition is 2.19% (inactive).

As to `CCN1CCN(CCNC(=O)c2ccc3c(c2)NC(=O)/C(=C\c2cccc(Cl)c2)S3)CC1`, the inhibition is 2.78% (inactive).

Turning to `Cc1nn(-c2ccccc2)c(Cl)c1/C=C/C(=O)c1ccc(O)cc1`, the inhibition is -22.8% (inactive).

`COc1ccc(-n2c(C)cc(C(=O)COC(=O)c3cc(OC)c(OC)cc3NC(=O)c3cccs3)c2C)cc1`: the inhibition was -6.02% (inactive).

`Cc1ccc(-c2cc(C(=O)NCc3cn(C)nc3C)c3cc(Br)ccc3n2)cc1`: the inhibition is 3.11% (inactive).

On to `COc1ccc(Cc2nnnn2CC(=O)O)cc1`, for which the inhibition was -4.83% (inactive).

Regarding `Cc1ccccc1-c1cc(C(=O)NCc2cccs2)n(CC2CC(c3cccnc3)=NO2)n1` (stereo not drawn), the inhibition was 1.18% (inactive).

`O=C(N/N=C\c1cccnc1)c1cc(-c2ccccc2)nc2c(Cl)cccc12`: the inhibition was 8.75% (inactive).

Turning to `COc1ccc(OCc2nnc3n2N=C(c2ccccc2)C(CC(=O)O)S3)cc1` (stereo not drawn), the inhibition was 88.1% (active).

In the case of `O=C1C(Cl)=C(Oc2ccccc2)C(=O)c2ccccc21`, the inhibition is 128% (active).

Take `CC1=CC(C)(C)Nc2ccc(OC(=O)C(Cc3ccccc3)N3C(=O)C4CCCCC4C3=O)cc21` (stereo not drawn): the inhibition was 38.3% (inactive).

With `COc1ccc(C(=O)OC(C)C(=O)NC2CCCC2)cc1S(=O)(=O)N1CCOCC1` (stereo not drawn), the inhibition is -8.93% (inactive).

Consider `CCOc1ccc(NS(=O)(=O)c2ccc(C(=O)NCC3CCCO3)cc2)cc1` (stereo not drawn), for which the inhibition was 9.67% (inactive).

On to `CC(C)Cc1nnc(N)s1`, for which the inhibition was -0.68% (inactive).

`COc1ccc(Nc2ccc3ccccc3c2)cc1`: the inhibition was 53.2% (inactive).

Regarding `N/C(=N\OC(=O)CCn1cccc(C(F)(F)F)c1=O)c1ccc(OC(F)(F)F)cc1`, the inhibition is -3.22% (inactive).

Turning to `CCc1ccc(-n2c(=S)sc3c(=O)n(-c4ccccc4OC)c(=S)[nH]c32)cc1`, the inhibition is 55.6% (inactive).

Consider `CCc1cccc(C)c1NS(=O)(=O)c1cc(Br)cnc1N`, for which the inhibition is -9.37% (inactive).

With `CN1CCN(c2ccc(NC(=O)c3cc(Cl)c4c(c3)OCCO4)cc2)CC1`, the inhibition was -0.01% (inactive).

Regarding `CC(C)(C)n1ncc2c(=O)n(Cc3c(Cl)cccc3Br)cnc21`, the inhibition is -2.98% (inactive).

Regarding `O=c1[nH]c2ccccc2n2c(-c3ccccc3)nnc12`, the inhibition is 102% (active).

As to `CC(=O)c1ccc(NC(=O)C2CCCN2S(=O)(=O)c2cccs2)cc1` (stereo not drawn), the inhibition was 14.3% (inactive).

As to `Cc1cc(-c2n[nH]c(=S)n2/N=C/C(Br)=C/c2ccccc2)n[nH]1`, the inhibition is 23.4% (inactive).

Turning to `Cc1cc(Nc2ccc(Br)cc2)nc2ccccc12`, the inhibition is 86.8% (active).

As for `COc1c(O)ccc2c1CN1CCc3cc4c(cc3C1C2)OCO4` (stereo not drawn), the inhibition was 75.1% (active).

As for `O=C(N/N=C\c1cccc(Br)c1)c1ccccc1-n1cccc1`, the inhibition was 77.6% (active).

In the case of `COc1ccc(CCn2c(NCCCN3CCOCC3)nc3c2c(=O)[nH]c(=O)n3C)cc1`, the inhibition is 5.12% (inactive).

With `O=C(Nc1ccc(OC(F)(F)F)cc1)c1ccc2c(c1)no[n+]2[O-]`, the inhibition is 69.8% (active).

On to `CCCCOP(=O)(c1ccc(N(C)C)cc1)C(O)c1cc(OC)ccc1OC` (stereo not drawn), for which the inhibition is 10.8% (inactive).

As for `O=C(O)C1CCN(c2ccc([N+](=O)[O-])cc2[N+](=O)[O-])CC1`, the inhibition was -6.12% (inactive).

For the compound `C/C(CC(=O)NC(C)c1ccccc1)=N\NC(N)=S` (stereo not drawn), the inhibition is 6.14% (inactive).

As to `O=C(CSc1nnc(CN2CCCC2)n1-c1ccc(F)cc1)c1ccc2c(c1)OCO2`, the inhibition is 8.99% (inactive).

For `CCOc1ccc(S(=O)(=O)N2CCN(C(=S)NCC3CCCO3)CC2)cc1` (stereo not drawn), the inhibition is 8.65% (inactive).

With `COCCOC(=O)c1sc(=S)n(CCOC)c1N`, the inhibition is 25.1% (inactive).

`COc1ccc(C(=O)Nc2sc(C)c(C)c2CN2CCOCC2)cc1`: the inhibition is 3.12% (inactive).

With `Cn1c(-c2ccc(F)cc2)cc2onc(-c3ccccc3Cl)c2c1=O`, the inhibition is 4.14% (inactive).

In the case of `Cc1ccc(NC(=O)C2CCC(C(C)(C)C)CC2)cc1S(=O)(=O)N1CCOCC1` (stereo not drawn), the inhibition was 30.1% (inactive).

Regarding `O=C(CSc1nnc(SCc2ccc(F)cc2)s1)Nc1ccc(C(=O)O)cc1`, the inhibition was -15.7% (inactive).

These data come from PubChem BioAssay AID504690 (Sanford-Burnham Center for Chemical Genomics, 2011).
